Results filed as inconclusive are left out. Unmarked numbers belong to inactive results. Calls of active or inactive are those of the source. Calls come from the whole dose curve; as a rule, active = well fitted cell-killing curve with a large enough effect; inconclusive = small, poorly fitted or top-dose-only effect, or effect the other way; inactive = no such curve, though single readings can be large or run the other way.
Potency is the fitted concentration of half-maximal effect.

The assay in a line: Quantitative High-Throughput drug screen in 47 multiple myeloma cell lines against the NCATS MIPE library collection: PCM6_Riken cell viability assay (AID 1919870). Note: nearly all actives have a fitted effect of over 30% in size. The settings on record: CellTiter-Glo ATP, 48 h; series mostly up to 45.8 µM; viability (% of control): at the top concentration. The source says: PI: Beverly A. Mock Ph.D.
Laboratory of Cancer Biology and Genetics,
Center for Cancer Research, National Cancer Institute,
National Institute of Health, Bethesda, Maryland
Drug resistance and disease progression are common in multiple myeloma (MM) patients, underscoring the need for new therapeutic combinations. […] We hypothesized that effective combinations would reduce MYC expression and enhance p16 activity. […] These preclinical data identify potentially useful drug combinations for evaluation in drug-resistant MM and reveal potential mechanisms of combined drug sensitivity.
Described herein is the primary MIPE qHTS used to cherrypick compounds. Validated compounds were then further tested for potential synergistic activiy.
[1] Peat TJ, Gaikwad SM, Dubois W, Gyabaah-Kessie N, Zhang S, Gorjifard S, Phyo Z, Andres M, Hughitt VK, Simpson RM, Miller MA, Girvin AT, Taylor A, Williams D, D'Antonio N, Zhang Y, Rajagopalan A, Flietner E, Wilson K, Zhang X, Shinn P, Klumpp-Thomas C, McKnight C, Itkin Z, Chen L, Kazandijian D, Zhang J, Michalowski AM, Simmons JK, Keats J, Thomas CJ, Mock BA. Drug combinations identified by high-throughput screening promote cell cycle transition and upregulate Smad pathways in myeloma. Cancer Lett. 2023 Aug 1;568:216284. doi: 10.1016/j.canlet.2023.216284. Epub 2023 Jun 24. PMID: 37356470; PMCID: PMC10408729.
SEQUENCE No. (e.g., 1, 2, 3, etc.); […] (e.g., Cells, Incubation, Reagent, etc.); VALUE and DESCRIPTION.
1; Cells; 5 uL; white, solid bottom 1536-well Greiner assay plate.
2; Compounds; 23 nL; Kalypsis pin tool (Wako USA) equipped with a 1536-well pin head to transfer to the assay plates.
3; Incubation; 48 hours; 37C incubation.
4; Reagent;5uL; CellTiter Glo (Promega).
5; Detector; 425V; Luminescence; Viewlux PerkinElmer.
NOTES (numbers refer to Sequence numbers above)
1. The cell-based screening methods employed in this study were like those previously published. Briefly, the corresponding myeloma cell lines were screened in 1,536-well plates with 500 cells, 5-uL per well for inhibition of cell viability (assessed by measuring ATP levels with CellTiterGlo).
2. NCATS MIPE 4.0 library of approved and investigational drugs were added using the Kalypsis pin tool. Wells treated with DMSO only for 100% viability and media only for 0% viability were used as controls.
3. The assay plates were covered and incubated for 48 hours in a 37C, 5% CO2 incubator with controlled humidity.
4. After 48 hours, CellTilter-GloTM luminescent substrate mix (Promega) reagent was added to the assay plate and plates we incubated for 5 min at room temperature.
5. Signal was measured as median relative luminescence units on a ViewLux (PerkinElmer) multiplate reader.
[1] Heske CM, Davis MI, Baumgart JT, Wilson K, Gormally MV, Chen L, Zhang X, Ceribelli M, Duveau DY, Guha R, Ferrer M, Arnaldez FI, Ji J, Tran HL, Zhang Y, Mendoza A, Helman LJ, Thomas CJ. Matrix Screen Identifies Synergistic Combination of PARP Inhibitors and Nicotinamide Phosphoribosyltransferase (NAMPT) Inhibitors in Ewing Sarcoma. Clin Cancer Res. 2017 Dec 1;23(23):7301-7311. doi: 10.1158/1078-0432.CCR-17-1121. Epub 2017 Sep 12. PMID: 28899971; PMCID: PMC6636827.
In the case of `CCOC(=O)N1CCC(=C2c3ccc(Cl)cc3CCc3cccnc32)CC1`, the “viability (% of control)” value was 129%.
Take `CNC(=O)c1ccc(C)c(-n2c(C)cc(OCc3ccc(F)cc3F)c(Br)c2=O)c1`: the Potency is 14.8 µM (active).
Consider `OC(CN1CCC(Cc2ccc(F)cc2)CC1)c1ccc(Cl)cc1` (stereo not given), for which the “viability (% of control)” value is 100%.
`NNCCc1ccccc1`: the “viability (% of control)” value is 97%.
As to `Cc1ccnc(NS(=O)(=O)c2ccc(NC(=O)Nc3ccc(S(=O)(=O)Nc4nccc(C)n4)cc3)cc2)n1`, the Potency is 4.69 µM (active).
Same read-out and setting: then `CC(=O)Oc1ccccc1C(=O)O`, with 5.26 µM (active); and `CCOc1cc(C=C2C(=O)N(c3ccccc3)N=C2C)cc(Cl)c1OCC(=O)OC`, with 16.6 µM (active).
Regarding `CCCCNc1cc(C(=O)O)cc(S(N)(=O)=O)c1Oc1ccccc1`, the “viability (% of control)” value was 137%.
For the molecule `COCC(=O)NCC=Cc1ccc2ncnc(Nc3ccc(Oc4ccc(C)nc4)c(C)c3)c2c1`, the Potency was 20.9 µM (active).
As to `Cc1ccc(N(CC2=NCCN2)c2cccc(O)c2)cc1`, the “viability (% of control)” value was 135%.
Turning to `Cc1ccc(NC(=O)c2cccc(C(C)(C)C#N)c2)cc1Nc1ccc2ncn(C)c(=O)c2c1`, the “viability (% of control)” value was 74.8%.
As for `CC(C)(C)NCC(O)c1ccc(O)c(CO)c1` (stereo not given), the “viability (% of control)” value was 123%.
For `COc1c(Cl)cc2c([nH]c3cnccc32)c1NC(=O)c1cccnc1C`, the Potency was 1.66 µM (active).
Regarding `OC(CCN1CCCCC1)(c1ccccc1)C1CC2C=CC1C2` (stereo not given), the “viability (% of control)” value was 127%.
`CC1(C)Cc2c(-c3ccccc3)c(-c3ccc(Cl)cc3)c(CC(=O)O)n2C1`: the Potency is 20.9 µM (active).
Regarding `COCCNCCCn1c(C(=O)CF)c(-c2ccc(C)cc2)c2c(N)ncnc21`, the Potency is 10.5 µM (active).
Consider `COc1ccc(-c2oc3cc(OC)ccc3c2C(=O)c2ccc(C#N)cc2)cc1`, for which the Potency was 5.26 µM (active).
For the molecule `Cc1c(CCOc2ccc(C(=O)O)cc2)c2cc(Cl)ccc2n1C(c1ccccc1)c1ccccc1`, the “viability (% of control)” value is 91.9%.
Take `NC(=O)c1ccc(-c2nc(-c3ccc4c(c3)OCCO4)c(-c3ccccn3)[nH]2)cc1`: the Potency is 13.2 µM (active).
In the case of `Cc1cc2c(C(C)C)c(O)c(O)c(C=O)c2c(O)c1-c1c(C)cc2c(C(C)C)c(O)c(O)c(C=O)c2c1O`, the Potency is 6.62 µM (active).
For `O=c1ncn2nc(Sc3ccc(F)cc3F)ccc2c1-c1c(Cl)cccc1Cl`, the Potency was 13.2 µM (active).
With `Nc1nc2c(ncn2COCCO)c(=O)[nH]1`, the Potency was 23.5 µM (active).
Consider `CN1CCN(CCCN2c3ccccc3Sc3ccc(C(F)(F)F)cc32)CC1`, for which the Potency is 1.48 µM (active).
Turning to `COc1ccc(CCN2CCN(CCCc3ccccc3)CC2)cc1OC`, the “viability (% of control)” value is 112%.
Take `CCOc1cc(N2CCC(O)CC2)ccc1Nc1ncc2c(n1)N(C)c1ccccc1C(=O)N2C`: the Potency is 14.8 µM (active).
Regarding `OCCC#Cc1nc(-c2ccc(F)cc2)c(-c2ccncc2)n1CCCc1ccccc1`, the Potency is 23.5 µM (active).
On to `Cc1[nH]c(=O)c(C#N)cc1-c1ccncc1`, for which the Potency was 7.43 µM (active).
`Cc1c(C)c2c(c(C)c1O)CCC(C)(COc1ccc(CC3SC(=O)NC3=O)cc1)O2` (stereo not given): the Potency is 20.9 µM (active).
Same read-out and setting: then `CS(=O)(=O)c1cccc(CNc2nc(Nc3ccc4c(c3)CCC(=O)N4)ncc2C(F)(F)F)c1`, with 7.43 µM (active).
As for `CC(C)(Sc1ccc(CCN(CCCCC2CCCCC2)C(=O)NC2CCCCC2)cc1)C(=O)O`, the “viability (% of control)” value was 111%.
For `Cn1cnc2c(F)c(Nc3ccc(Br)cc3Cl)c(C(=O)NOCCO)cc21`, the Potency is 0.166 µM (active).
In the case of `CC(c1cc2ccccc2s1)N(O)C(N)=O` (stereo not given), the “viability (% of control)” value was 112%.
In the case of `CCN(c1ccccc1)c1cc(NC)[n+](C)c(C)n1`, the “viability (% of control)” value was 111%.
On to `O=C1CCc2cc(OCCCCc3nnnn3C3CCCCC3)ccc2N1`, for which the “viability (% of control)” value is 73.9%.
On to `CCc1cc(Nc2nccc(-c3c(-c4ccc(OC)c(C(=O)Nc5c(F)cccc5F)c4)nc4ccccn34)n2)c(OC)cc1N1CCC(N2CCN(S(C)(=O)=O)CC2)CC1`, for which the “viability (% of control)” value is 97.2%.
`O=C(NOC[C@H](O)CO)c1ccc(F)c(F)c1Nc1ccc(I)cc1F`: the “viability (% of control)” value is 111%.
Still for that read-out and setting: the figure for `NS(=O)(=O)c1cc2c(cc1Cl)NC=NS2(=O)=O` is 126%.
With `Cc1cccc(-c2[nH]c(C(C)(C)C)nc2-c2ccc3nccnc3c2)n1`, the Potency is 7.43 µM (active).
On to `C[C@]12CC[C@H](O)CC1=CC[C@@H]1[C@H]2CC[C@]2(C)C(c3cccnc3)=CC[C@H]12`, for which the “viability (% of control)” value was 95.9% [at 23.2 µM].
In the case of `COc1cc(F)c(F)c(Nc2ccc(I)cc2F)c1NS(=O)(=O)C1(C[C@H](O)CO)CC1`, the Potency was 14.8 µM (active).
